Reference: PubChem BioAssay AID2535 (National Center for Advancing Translational Sciences (NCATS), 2010)

target: Pyruvate kinase PKLR (Homo sapiens) (UniProt P30613); test: Secondary Concentration-Response Assay for Activators of Human Liver Pyruvate Kinase: for Probe SAR; settings: purified hPK-L, ATP production, Kinase-Glo luminescence; series mostly up to 58.3 µM; activity change, positive = activation: at the top concentration;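 also: 0% = uninhibited enzyme wells on each plate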
Procedure, shortened: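 Purified human liver pyruvate kinase (0.1 nM) incubated 1 h at room temperature with compound, 0.5 mM PEP and 0.1 mM ADP in imidazole buffer pH 7.2; ATP formed read by Kinase-Glo luminescence, normalized to uninhibited wells.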

Sequence of Pyruvate kinase PKLR (Homo sapiens) (P30613 whole entry, looked up): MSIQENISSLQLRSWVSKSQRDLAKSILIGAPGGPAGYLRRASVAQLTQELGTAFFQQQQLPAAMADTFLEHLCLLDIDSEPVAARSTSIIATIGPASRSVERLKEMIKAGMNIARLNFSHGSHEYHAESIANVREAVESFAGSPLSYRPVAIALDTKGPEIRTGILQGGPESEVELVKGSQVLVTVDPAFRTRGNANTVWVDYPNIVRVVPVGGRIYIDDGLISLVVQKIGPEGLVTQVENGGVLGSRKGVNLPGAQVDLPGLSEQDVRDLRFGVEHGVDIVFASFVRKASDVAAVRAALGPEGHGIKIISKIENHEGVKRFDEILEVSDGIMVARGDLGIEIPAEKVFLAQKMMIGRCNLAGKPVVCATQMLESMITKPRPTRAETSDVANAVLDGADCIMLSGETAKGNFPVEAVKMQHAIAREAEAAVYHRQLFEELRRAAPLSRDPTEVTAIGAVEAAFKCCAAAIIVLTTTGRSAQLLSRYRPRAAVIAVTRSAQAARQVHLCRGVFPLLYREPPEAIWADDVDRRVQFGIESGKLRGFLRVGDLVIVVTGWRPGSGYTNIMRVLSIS

Activity change, positive = activation, inactive:
Cc1ccc(NS(=O)(=O)c2ccc3c(c2)NC(=O)CO3)cc1C 15.7%, O=C1CCc2cc(S(=O)(=O)Nc3ccc(-c4ccccc4)cc3)ccc2N1 5.78%, COc1ccc(S(=O)(=O)Nc2ccc(C)c(C)c2)cc1 9.75%, COc1cccc(N2C(=O)c3ccccc3C2=O)c1 -0.213%, Cn1c2cc(S(C)=O)sc2c2cnn(Cc3cccc(O)c3)c(=O)c21 (centres undefined) -1.92%, Cc1ccc(NS(=O)(=O)c2ccc(-c3ccccc3)cc2)cc1C 10.8%, O=C1CCc2cc(S(=O)(=O)Nc3cccc(C(F)(F)F)c3)ccc2N1 -3.5%, Cc1ccc2nc(-c3ccc(C)o3)c(NC3CCCC3)n2c1 7.09%, O=C1c2ccccc2C(=O)N1Cc1ccccc1 3.62%, O=C1CCc2cc(S(=O)(=O)Nc3ccc4c(c3)CCC4)ccc2N1 17.1%, Cc1ccccc1Nc1c(-c2ccc(Cl)s2)nc2ccccn12 1.64%, Cc1ccccc1Nc1c(-c2ccccc2)nc2cccc(C)n12 0.826%, Cc1ccc(NS(=O)(=O)c2ccc3c(c2)n(C)c(=O)n3C)cc1C 7.5%, O=C1NS(=O)(=O)c2ccccc21 2.82%, Cc1ccc(NS(=O)(=O)c2ccc3c(c2)CCN(C(=O)C(F)(F)F)C3)cc1C 4.85%, O=C1c2ccccc2C(=O)N1c1ccc2ncccc2c1 5.86%, Fc1ccccc1-c1ccc(-c2nc3ccc(Cl)cn3c2Nc2ccc(Cl)cc2)o1 -46.2%, CC(C)Nc1cccc(S(=O)(=O)N2CCCN(S(=O)(=O)c3ccc4c(c3)OCCO4)CC2)c1 8.24%, Cc1cc(NS(=O)(=O)c2ccc3c(c2)CCC(=O)N3)ccc1Cl 13.3%
